The campaign covered roughly 280,000 compounds. About 50 (0.02%) were called active. Only a selection was taken, and actives are over-represented in it overall. Measured potencies and affinities stand elsewhere. Values without a mark were called inactive. No stated cut-off is given here; in the data, active means activation above about 50% (passing the limit was not always enough); inactive means the rest.

For the assay, the target named is Kappa-type opioid receptor (Homo sapiens) (UniProt P41145). As to the kind of experiment: kappa opioid receptor activators – cell-based, luminescence, uHTS, primary screen (AID 1777). The conditions noted are these: KOR beta-arrestin recruitment, at 10 µM, hits give high values.
Kappa-type opioid receptor (Homo sapiens), sequence (P41145 whole entry, looked up): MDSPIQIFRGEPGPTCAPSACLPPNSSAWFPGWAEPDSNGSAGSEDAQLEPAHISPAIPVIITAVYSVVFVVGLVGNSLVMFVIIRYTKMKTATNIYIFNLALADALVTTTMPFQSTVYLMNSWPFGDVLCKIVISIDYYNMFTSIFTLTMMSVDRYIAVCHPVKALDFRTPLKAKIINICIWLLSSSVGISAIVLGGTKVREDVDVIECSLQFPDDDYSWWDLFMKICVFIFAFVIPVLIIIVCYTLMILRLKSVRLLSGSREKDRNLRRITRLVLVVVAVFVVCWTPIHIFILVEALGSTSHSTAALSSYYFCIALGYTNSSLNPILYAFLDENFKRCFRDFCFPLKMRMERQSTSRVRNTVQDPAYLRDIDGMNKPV
Consider `COc1ccc(C(CNC(=O)Cc2ccc(Cl)c(Cl)c2)N2CCCCC2)cc1` (stereo not given), for which the activation was -2.4%. In the case of `COC(=O)N1CCN(C(=O)Cc2ccc(Cl)c(Cl)c2)C(CN2CCCC2)C1` (stereo not given), the activation is 91.3% (active).

For `CCN1C(=O)N(CC)C(=O)C2(Cc3ccccc3N3CCN(c4ccccc4)CC32)C1=O` (stereo not given), the activation was 2.7%. As to `COc1ccc(C(CNC(=O)Cc2ccc(Cl)c(Cl)c2)N(C)C)cc1` (stereo not given), the activation is -2.4%.

With `COc1ccc2nc(/N=C/c3c(O)n(-c4cccc(Cl)c4)c(=O)[nH]c3=O)sc2c1`, the activation is 2.9%.
